This is an account of results in PubChem BioAssay (NCATS).

Assay [1] can be described thus: qHTS profiling of the MIPE4 collection as inhibitors of Plasmodium falciparum (3D7) proliferation (AID 743344; call rule not given here;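 also: scaled between DMSO vehicle wells and 0.29 µM artemisinin as full inhibition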). The settings on record: P. falciparum 3D7 in erythrocytes, SYBR Green DNA fluorescence, 72 h; at 28.5 µM unless noted. The method, boiled down: (§1)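 Erythrocytes infected with P. falciparum (0.3% parasitemia, 2.5% hematocrit) incubated with compounds 72 h at 37 C, 5% CO2. Lysis with saponin/Triton buffer containing SYBR Green I, overnight at room temperature in the dark; DNA fluorescence (485/535 nm) normalised to 0.29 uM artemisinin and DMSO.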
In general terms: qHTS replaces the single test concentration by a dilution series.

Assay [2] in a line: qHTS profiling of the MIPE4 collection as inhibitors of Plasmodium falciparum (DD2) proliferation (AID 743345; call rule not given here). The settings on record: P. falciparum Dd2 in erythrocytes, SYBR Green DNA, 72 h; at 28.5 µM unless noted. In a few lines: as §1
Assay [3] can be described thus: qHTS profiling of the MIPE4 collection as inhibitors of Plasmodium falciparum (DD2) proliferation (Rep 2) (AID 743346; call rule not given here). The settings on record: P. falciparum Dd2 in erythrocytes, SYBR Green DNA, 72 h; at 28.5 µM unless noted. The method, boiled down: as §1
Assay [4] can be described thus: qHTS profiling of the MIPE4 collection as inhibitors of Plasmodium falciparum (HB3) proliferation (AID 743347; call rule not given here;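 also: plate controls were DMSO vehicle wells for no effect and artemisinin wells for full effect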). To be noted: P. falciparum HB3 in erythrocytes, SYBR Green DNA, 72 h; at 28.5 µM unless noted. The method, boiled down: as §1
Assay [5] can be described thus: High-throughput drug toxicity screening in the BPDCN cell line Gen2.2 (AID 1224824; call rule not given here;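 also: cells exposed to compounds for 48 h before reading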). The settings on record: Gen2.2 BPDCN cells; at 45.8 µM (top of the series) unless noted. In a few lines:
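Seed 500 exponentially growing Gen2.2 cells/well; add compounds by pin tool; incubate 48 h, 37 °C, 5% CO2; add CellTiter-Glo, 15 min RT; read luminescence. % activity vs DMSO (100%) and bortezomib (0%).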

A short description of assay [6]: High-throughput drug toxicity screening in the BPDCN cell line Cal-1 (AID 1224825; call rule not given here). The settings on record: Cal-1 BPDCN cell viability, qHTS; at 45.8 µM (top of the series) unless noted. The method, boiled down:
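500 Cal-1 cells/well, RPMI + glutamine + 10% FBS (phenol red-free); cpd added by pin tool; 48 h, 37C, 5% CO2; CTG 15 min RT, lumi read. Normalised: DMSO 100%, bortezomib 9.2 uM 0%.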

Assay [7] is described as follows: qHTS assay for measurement of the activity of small molecule inhibitors on Zika virus induced Caspase-3 activity in human iPSC derived neural progenitor cells (hNPCs) (AID 1224857). Also: % of control where 0% means no effect; nearly all actives have a fitted effect of over 65% in size. In a few lines:
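hNPCs seeded 350 cells/well, cultured 16–20 h; compounds added 1 h before ZIKV (2 FFU/cell), 37 C 6 h. Caspase-Glo 3/7 luminescence after 30 min RT; % inhibition from induction scaled to uninfected (0%) and infected (100%) wells.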

Assay [8] can be described thus: qHTS assay for measurement of the activity of small molecule inhibitors on Zika virus induced Caspase-3 activity in human astrocytoma cells (AID 1224859).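 Also: plate controls were ZIKV-infected untreated cells for no effect and uninfected cells for full effect.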 The method, boiled down:
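Luminescence read-out (Caspase-Glo 3/7, 30 min RT) of caspase activity in SNB-19 cells infected 6 h with ZIKV, 2 FFU/cell, after 1 h compound pretreatment; % inhibition from induction normalised to uninfected (0%) and infected (100%) wells.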

Assay [9] can be described thus: qHTS Screen of the MIPE 4.0 Collection Against Ewings Sarcoma (RDES) (AID 1259252). Also: nearly all actives have a fitted effect of over 35% in size. Also: potency is read from the fitted curve at half-maximal effect. In a few lines:
(§2)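 After a 4 h attachment period in RPMI/5% FBS, cells were pin-dosed with test compounds; DMSO served as negative and 9.2 uM bortezomib (final) as positive control. Luminescent CellTiter-Glo signal at 48 h defined viability.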

A short description of assay [10]: qHTS Screen of the MIPE 4.0 Collection Against Ewings Sarcoma (TC71) (AID 1259253). Also: nearly all actives have a fitted effect of over 40% in size. Also: potency is read from the fitted curve at half-maximal effect. In a few lines: as §2
Assay [11] in a line: qHTS Screen of the MIPE 4.0 Collection Against Ewings Sarcoma (EW8) (AID 1259255). Also: nearly all actives have a fitted effect of over 35% in size. Also: potency is read from the fitted curve at half-maximal effect.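 As to viability: 100% = DMSO-treated cells and 0% = medium-only wells without cells.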 The method, boiled down: as §2
Assay [12] is described as follows: qHTS assay to identify small molecule inhibitors of chordoma cells - UCH-1 (AID 1259355). Also: % is scaled to controls: 0 for no effect and ±100 for the full control effect; nearly all actives have a fitted effect of over 55% in size. In a few lines:
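Seed 800 cells per well; incubate overnight at 37 C, 5% CO2. Add test compounds (15 concentrations), then the auranofin–topoisomerase-agent combination. Incubate 48hr, add CellTiter-Glo, wait 30min, read luminescence.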

Inconclusive results are not listed. Active and inactive are the calls of the source. Unless noted, calls follow the shape of the dose curve; as a rule, active = well fitted curve in the direction sought with a large enough effect; inconclusive = small, poorly fitted or top-dose-only effect, or another doubt; inactive = no such curve, though single readings can be large; an effect the other way counts as inactive or inconclusive.

In assay [1], `NC[C@H]1O[C@H](O[C@@H]2[C@@H](O)[C@@H](O[C@H]3O[C@H](CO)[C@@H](O)[C@H](N)[C@@H]3O)[C@H](N)C[C@@H]2N)[C@H](O)[C@@H](O)[C@H]1O` showed a parasite growth, % of DMSO control of 96.1%. The parasite growth remaining, % of DMSO control (lower = more inhibition) in assay [2] came to 100%. The parasite growth, % of control (lower = inhibition) in assay [3] is 80.6%. This molecule also yielded a growth, % of control in assay [4] of 66.9%. Besides, the cell viability, % of control (lower = more cytotoxic) in assay [5] worked out at 161%. Further, in assay [6], the viability (% of control) amounted to 98.4%. For the same molecule, the Potency result in [7], in assay [8], in assay [9], in assay [10] and in assay [11] was “inactive” throughout.

Molecule `N#CC(c1ccnc(NCCc2cccnc2)n1)c1nc2ccccc2s1` (stereo not drawn) had a parasite growth, % of DMSO control in assay [1] of 4.46%. In addition, the parasite growth remaining, % of DMSO control (lower = more inhibition) in [2] was 18.6%. Also, the parasite growth, % of control (lower = inhibition) in assay [3] amounted to 15.5%. In assay [4], this molecule showed a growth, % of control of 7.28%. The cell viability, % of control (lower = more cytotoxic) in assay [5] was determined as 9.41%. Besides, the viability (% of control) in assay [6] is 3.4%. Also, the Potency entry in [7] and in [8] was “inactive” each time. Moreover, the Potency was 23.5 µM (active) in assay [9], 16.6 µM (active) in [10] and 14.8 µM (active) in assay [11].

Consider `CCN1C[C@H](C)n2c(c(O)c3c(=O)n(Cc4ccc(F)c(Cl)c4)nc(C(=O)NC)c32)C1=O`, for which the cell viability, % of control (lower = more cytotoxic) in assay [5] stood at 108%. Further, the viability (% of control) in [6] worked out at 113%. Further, the Potency entry in assay [7], in assay [8], in assay [9], in assay [10] and in assay [11] was “inactive” in each case.

In assay [1], `CN(C)c1ccc(-c2nc3ncc(Cl)c(N4CCN(CC(=O)Nc5nccs5)CC4)c3[nH]2)cc1` returned a parasite growth, % of DMSO control of 6.94%. The parasite growth remaining, % of DMSO control (lower = more inhibition) in assay [2] worked out at 9.69%. The parasite growth, % of control (lower = inhibition) in assay [3] worked out at 8.18%. The molecule further displayed a growth, % of control in assay [4] of 2.92%. Besides, the cell viability, % of control (lower = more cytotoxic) in assay [5] is 3.51%. Besides, the viability (% of control) in assay [6] is 8.53%. Further, the Potency entry in assay [7] and in [8] was “inactive” throughout. The Potency in [9] was 20.9 µM (active); in [10], 18.7 µM (active); in assay [11], 16.6 µM (active).

On to `CN[C@@H]1CN(c2ccc3c(=O)c(C(=O)O)cn(-c4nccs4)c3n2)C[C@@H]1OC`, for which the parasite growth, % of DMSO control in [1] amounted to 9.37% [at 9.64 µM]. In assay [2], this molecule had a parasite growth remaining, % of DMSO control (lower = more inhibition) of 7.58% [at 9.64 µM]. Besides, the parasite growth, % of control (lower = inhibition) in assay [3] stood at 8.12% [at 9.64 µM]. In [4], this molecule yielded a growth, % of control of 8.57% [at 9.64 µM]. Also, the cell viability, % of control (lower = more cytotoxic) in assay [5] came out at 7.46% [at 23.2 µM]. For the same molecule, in assay [6], the viability (% of control) was 3.44% [at 23.2 µM]. Also, the Potency entry in [7] and in assay [8] was “inactive” each time. Moreover, the Potency was 1.29 µM (active) in [9], 0.645 µM (active) in [10] and 0.323 µM (active) in assay [11].

In [1], `O=C(O)CCNc1cc(N2CCc3ccccc3CC2)nc(-c2ccccn2)n1` registered a parasite growth, % of DMSO control of 19.7%. For the same molecule, the parasite growth remaining, % of DMSO control (lower = more inhibition) in assay [2] was determined as 48.3%. Besides, in [3], the parasite growth, % of control (lower = inhibition) is 20.6%. The molecule further gave a growth, % of control in assay [4] of 5.23%. Further, the cell viability, % of control (lower = more cytotoxic) in [5] was 158%. Besides, the viability (% of control) in [6] was 91.6%. Besides, the Potency result in assay [7], in assay [8] and in [11] was “inactive” each time. The Potency in assay [9] and in [10] was 26.4 µM (active) each time.

Regarding `CC(C)c1onc(-c2c(Cl)cccc2Cl)c1COc1ccc(C=Cc2cccc(C(=O)O)c2)c(Cl)c1`, in assay [1], the parasite growth, % of DMSO control was 60.6%. Also, the parasite growth remaining, % of DMSO control (lower = more inhibition) in assay [2] is 94.1%. Moreover, the parasite growth, % of control (lower = inhibition) in assay [3] came out at 53.3%. This molecule also registered a growth, % of control in assay [4] of 67.3%. Besides, the cell viability, % of control (lower = more cytotoxic) in assay [5] amounted to 76.8%. In addition, in assay [6], the viability (% of control) worked out at 107%. Besides, the Potency entry in [7], in [8], in [9] and in [11] was “inactive” in each case. Besides, the Potency in assay [10] is 18.7 µM (active).

In assay [2], `CC(C)CN(C[C@@H](O)[C@H](Cc1ccccc1)NC(=O)O[C@H]1CO[C@H]2OCC[C@H]21)S(=O)(=O)c1ccc(N)cc1` came in with a parasite growth remaining, % of DMSO control (lower = more inhibition) of 19.4%. The parasite growth, % of control (lower = inhibition) in assay [3] stood at 101%. Further, the cell viability, % of control (lower = more cytotoxic) in assay [5] is 118%. Further, in [6], the viability (% of control) is 117%. Besides, the Potency entry in [7] and in assay [8] was “inactive” in each case. The figures for the Potency in assay [9], in assay [10] and in assay [11] were 2.09 µM (active), 3.72 µM (active) and 1.32 µM (active), respectively. In assay [12], the result was inactive.
